Several values for one entry are separate records, joined by “and”; a condition that tells them apart may be missing. Equal values may be shown once. Inconclusive results are not listed. Activity calls are given as the source filed them. Unless noted, calls come from the whole dose curve; as a rule, active = well fitted curve in the direction sought with a large enough effect in the repeat runs; inconclusive = weak or mixed curves; inactive = no such curve, though single readings can be large; an effect the other way counts as inactive or inconclusive.
What was measured:
[1] = Caspase-3/7 induction in CHO-K1 cells by small molecules, qHTS cell viability counter screen (AID 1346979); note: nearly all actives have a fitted effect of over 35% in size; note: potency is the fitted concentration of half-maximal effect
How it was run: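 Cytotoxicity counter screen: CellTiter-Fluor added to compound-treated wild-type CHO-K1 cells at 16 h (37C, 5% CO2), fluorescence measured 1 h later; same wells as caspase-3/7 measurement.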

[2] = Caspase-3/7 induction in CHO-K1 cells by small molecules, qHTS assay (AID 1346980); note: nearly all actives have a fitted effect of over 15% in size
How it was run: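 Wild-type cells were seeded at 1,500 per well and settled 5 hr at 37 C, 5% CO2, then exposed to DMSO-dissolved compounds for 17 hr. Caspase-Glo 3/7 reagent was added, and luminescence was read after 30min at room temperature.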

[3] = target: Nuclear receptor subfamily 1 group I member 2 (Homo sapiens) (UniProt O75469); experiment: Human pregnane X receptor (PXR) small molecule agonists, qHTS assay (AID 1346982); note: nearly all actives have a fitted effect of over 35% in size; note: potency is the fitted concentration of half-maximal effect
How it was run: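 PXR-Luc HepG2 reporter cells (CYP3A4-driven luciferase) in 5% charcoal-stripped FBS medium, plated 5 h before compound addition, then treated 24 h at 37C. Luciferase read by ONE-Glo luminescence after 30 min at room temperature.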

[4] = target: Acetylcholinesterase (Homo sapiens) (UniProt P22303); experiment: Acetylcholinesterase (AChE) small molecule antagonists: colormetric cell-based qHTS assay (AID 1347395; calls by dose curve; note: nearly all actives have a fitted effect of over 30% in size; note: potency is the fitted concentration of half-maximal effect)
How it was run: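 Colorimetric readout: DTNB quantifies thiocholine from acetylthiocholine hydrolysed by endogenous AChE of SH-SY5Y cells (2,000/well, plated overnight). Compound pretreatment 30 min, substrate incubation 90 min, both 37 C.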

[5] = target: Acetylcholinesterase (Homo sapiens) (UniProt P22303); experiment: Acetylcholinesterase (AChE) small molecule antagonists: enzyme-based qHTS assay (AID 1347397; calls by dose curve; note: nearly all actives have a fitted effect of over 55% in size; note: potency is the fitted concentration of half-maximal effect); details: Potency: AChE enzyme activity inhibition
How it was run: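 Human recombinant acetylcholinesterase; substrate acetylthiocholine; thiocholine quantified with DTNB (colorimetric). Compound preincubation 30 min RT; reaction 10 min RT.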

[6] = target: Acetylcholinesterase (Homo sapiens) (UniProt P22303); experiment: Acetylcholinesterase (AChE) small molecule antagonists: fluorescence cell-based qHTS assay (AID 1347398; calls by dose curve; note: nearly all actives have a fitted effect of over 50% in size; note: potency is the fitted concentration of half-maximal effect); details: Potency: AChE activity
How it was run: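 Thiocholine generated from acetylthiocholine by SH-SY5Y cell AChE is detected with Thiolite Green (Ex/Em 490/520 nm) after 40 min at room temperature, following 30 min compound pretreatment at 37 C.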

[7] = Caspase-3/7 induction in HepG2 cells by small molecules, qHTS cell viability counter screen (AID 1346981); note: nearly all actives have a fitted effect of over 30% in size; note: potency is the fitted concentration of half-maximal effect; for activity change, negative = cytotoxicity: series mostly up to about 92 µM
How it was run: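 Wild-type HepG2 cells, 2,000/well, settled 5 hr at 37 C, 5% CO2 before compound addition. Viability read by CellTiter-Fluor fluorescence, reagent added after 16 hr compound exposure, then 1 hr at 37C, in the same wells as the caspase read.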

[8] = target: Nuclear receptor subfamily 1 group I member 2 (Rattus norvegicus) (UniProt Q9R1A7); experiment: Rat pregnane X receptor (rPXR) activation by small molecules, qHTS assay (AID 1346983); details: rPXR luciferase reporter cells, One-Glo luminescence, 24 h; max activation: hits give high values; note: nearly all actives have a fitted effect of over 20% in size
How it was run: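 Cell-based rPXR luciferase reporter assay, 2,000 cells per well, rested 5hr at 37 C before compound addition in DMSO, then 24 hr at 37 C. One-Glo reagent was added and luminescence read after 30 min at room temperature.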

[9] = target: Nuclear receptor subfamily 1 group I member 2 (Homo sapiens) (UniProt O75469); experiment: CYP3A4 induction through human pregnane X receptor (PXR) by small molecules, qHTS assay (AID 1346984); note: nearly all actives have a fitted effect of over 40% in size
How it was run: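 DPX-2 HepG2 cells carrying a PXR response element and CYP3A4-promoter luciferase construct, treated with compounds 24 hr at 37C. Then P450-Glo CYP3A4 Luciferin-IPA substrate (3uM final) for 3 hr at 37C, One-Glo added, luminescence read.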
% is set by controls: 0 for no effect and ±100 for the full control effect.

Sequence of Nuclear receptor subfamily 1 group I member 2 (Homo sapiens) (O75469 whole entry, looked up): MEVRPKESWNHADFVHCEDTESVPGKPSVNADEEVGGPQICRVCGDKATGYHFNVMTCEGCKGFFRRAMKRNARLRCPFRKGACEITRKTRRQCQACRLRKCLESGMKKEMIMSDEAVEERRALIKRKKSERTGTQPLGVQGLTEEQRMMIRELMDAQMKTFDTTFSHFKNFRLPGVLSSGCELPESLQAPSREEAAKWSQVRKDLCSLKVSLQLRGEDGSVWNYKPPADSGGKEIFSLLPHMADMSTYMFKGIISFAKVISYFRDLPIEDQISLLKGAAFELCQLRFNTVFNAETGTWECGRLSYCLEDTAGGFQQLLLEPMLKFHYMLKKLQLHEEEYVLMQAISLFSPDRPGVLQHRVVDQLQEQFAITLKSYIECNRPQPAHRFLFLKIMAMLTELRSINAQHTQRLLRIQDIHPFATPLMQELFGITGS
Sequence of Acetylcholinesterase (Homo sapiens) (P22303 whole entry, looked up): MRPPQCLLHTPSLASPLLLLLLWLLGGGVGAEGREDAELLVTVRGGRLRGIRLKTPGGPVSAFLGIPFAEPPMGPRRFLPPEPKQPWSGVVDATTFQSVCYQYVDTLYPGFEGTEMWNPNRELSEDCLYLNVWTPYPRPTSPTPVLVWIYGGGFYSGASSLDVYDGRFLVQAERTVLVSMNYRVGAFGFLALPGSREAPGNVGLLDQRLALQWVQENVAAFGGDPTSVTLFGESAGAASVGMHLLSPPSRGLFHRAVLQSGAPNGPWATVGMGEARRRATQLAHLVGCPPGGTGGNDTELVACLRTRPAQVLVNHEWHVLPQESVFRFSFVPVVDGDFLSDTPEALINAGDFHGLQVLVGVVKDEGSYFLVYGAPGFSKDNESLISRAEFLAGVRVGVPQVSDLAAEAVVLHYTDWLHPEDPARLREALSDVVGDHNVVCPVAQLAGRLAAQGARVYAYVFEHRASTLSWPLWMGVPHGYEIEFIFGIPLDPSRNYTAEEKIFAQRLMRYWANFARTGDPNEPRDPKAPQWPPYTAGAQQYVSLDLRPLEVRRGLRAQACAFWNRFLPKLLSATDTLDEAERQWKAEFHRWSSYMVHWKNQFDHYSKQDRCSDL
Sequence of Nuclear receptor subfamily 1 group I member 2 (Rattus norvegicus) (Q9R1A7 whole entry, looked up): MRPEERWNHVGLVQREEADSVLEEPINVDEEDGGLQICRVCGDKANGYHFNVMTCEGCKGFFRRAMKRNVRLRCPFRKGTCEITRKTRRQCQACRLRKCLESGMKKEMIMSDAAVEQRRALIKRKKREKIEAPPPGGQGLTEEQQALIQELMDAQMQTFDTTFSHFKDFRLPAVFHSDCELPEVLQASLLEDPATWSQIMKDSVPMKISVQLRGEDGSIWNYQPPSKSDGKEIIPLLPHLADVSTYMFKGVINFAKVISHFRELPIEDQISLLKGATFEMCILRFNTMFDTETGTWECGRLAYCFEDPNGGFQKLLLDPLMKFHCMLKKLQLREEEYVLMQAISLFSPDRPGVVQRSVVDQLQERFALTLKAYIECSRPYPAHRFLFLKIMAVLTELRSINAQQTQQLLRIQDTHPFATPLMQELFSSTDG

CCOCn1c(-c2ccc(Cl)cc2)c(C#N)c(Br)c1C(F)(F)F
active: Potency [1] 2.73 µM | Potency [3] 1.37 µM
inactive: Potency [2] | Potency [4] | Potency [5] | Potency [6]

COP(N)(=S)OC
inactive: Potency [1] | Potency [2] | Potency [7] | Potency [5] | Potency [6]
active: Potency [4] 63.3 µM

Clc1ccc(CSC(Cn2ccnc2)c2ccc(Cl)cc2Cl)cc1 (centres undefined)
inactive: Potency [2] | max activation [8] 11.4% | Potency [9] | Potency [4] | Potency [6]
active: Potency [1] 18.8 µM | Potency [3] 9.44 µM

C=CCOC(N)=O
inactive: Potency [1] | Potency [2] | Potency [7] | Potency [4] | Potency [5] | Potency [6]

O=C(O)C1C2CCC(O2)C1C(=O)O (centres undefined)
inactive: Potency [2] | Potency [7] | Potency [4] | Potency [5] | Potency [6]
active: Potency [1] 55.1 µM and 44.5 µM

CCOP(=S)(OCC)SCCS(=O)(=O)CC
inactive: Potency [1] | Potency [2] | Potency [7]
active: Potency [4] 35.6 µM | Potency [5] 71 µM | Potency [6] 35.6 µM

BrCBr
inactive: Potency [1] | Potency [2] | Potency [7] | Potency [4] | Potency [5] | Potency [6]

CC(C)CC(C)N (centres undefined)
inactive: Potency [1] | Potency [2] | Potency [7] | Potency [4] | Potency [5] | Potency [6]

ClCc1ccc(Cl)cc1Cl
inactive: Potency [1] | Potency [2] | Potency [7] | Potency [4] | Potency [5] | Potency [6]

COS(=O)(=O)c1ccc(C)cc1
inactive: Potency [1] | Potency [2] | Potency [7] | Potency [4] | Potency [5] | Potency [6]

O=C(O)c1cc[c]([Hg][Cl])cc1
active: Potency [1] 24.3 µM | Potency [3] 21.7 µM | Potency [6] 71 µM
inactive: Potency [2] | Potency [4] | Potency [5]

CC(C)Oc1cccc(NC(=O)c2ccccc2C(F)(F)F)c1
active: Potency [1] 45.8 µM | Potency [3] 19.3 µM
inactive: Potency [2] | Potency [4] | Potency [5]

CCS(=O)(=O)c1cccnc1S(=O)(=O)NC(=O)Nc1nc(OC)cc(OC)n1
inactive: Potency [1] | Potency [2] | Potency [7] | Potency [4] | Potency [5] | Potency [6]

CC1(C)CN=C(NN=C(/C=C/c2ccc(C(F)(F)F)cc2)/C=C/c2ccc(C(F)(F)F)cc2)NC1
active: Potency [1] 8.63 µM | Potency [7] 19.3 µM
inactive: Potency [2] | Potency [4] | Potency [5] | Potency [6]

BrC(Br)Br
inactive: Potency [1] | Potency [2] | Potency [7] | Potency [4] | Potency [5] | Potency [6]

Nc1c(Oc2ccccc2)cc(O)c2c1C(=O)c1ccccc1C2=O
inactive: Potency [2] | Potency [4] | Potency [5] | Potency [6]
active: Potency [1] 26.6 µM | Potency [7] 18.8 µM

CCCCCCCCCCCCCN1CC(C)OC(C)C1 (centres undefined)
inactive: Potency [1] | Potency [2] | Potency [7] | Potency [4] | Potency [5] | Potency [6]

Brc1c(Br)c(Br)c(Oc2c(Br)c(Br)c(Br)c(Br)c2Br)c(Br)c1Br
inactive: activity change, negative = cytotoxicity [1] -1.81% [at 19 µM] | caspase-3/7 activation [2] 3.41% [at 19 µM] | activity change, negative = cytotoxicity [7] 0.358% [at 19 µM] | activity, negative = inhibition [4] 0.803% [at 23.6 µM] | activity change, negative = inhibition [5] -1.63% [at 23.6 µM] | activity change, negative = inhibition [6] 6.2% [at 23.8 µM]

COCC(=O)N(c1c(C)cccc1C)[C@H](C)C(=O)OC
inactive: Potency [1] | Potency [2] | Potency [7] | Potency [4] | Potency [5] | Potency [6]

COc1ccc(N)cc1N
active: Potency [1] 22.4 µM and 29.4 µM | Potency [7] 56.2 µM
inactive: Potency [2] | Potency [4] | Potency [5] | Potency [6]

CCc1nn(C)c(C(=O)NCc2ccc(C(C)(C)C)cc2)c1Cl
active: Potency [1] 0.243 µM | Potency [7] 34.4 µM
inactive: Potency [2] | Potency [4] | Potency [5] | Potency [6]

C[CH2][Hg][N]1C(=O)C2C(C1=O)C1(Cl)C(Cl)=C(Cl)C2(Cl)C1(Cl)Cl (centres undefined)
inactive: caspase-3/7 activation [2] -6.08% [at 19 µM] | activation [3] -20.9% [at 19 µM] | activity, negative = inhibition [4] 0.291% [at 23.6 µM] | activity change, negative = inhibition [5] -5.88% [at 23.6 µM] | activity change, negative = inhibition [6] 11.1% [at 23.8 µM]
active: Potency [1] 11.6 µM

CC(C)(C)C(O)C(Oc1ccc(-c2ccccc2)cc1)n1cncn1 (centres undefined)
inactive: Potency [2] | Potency [4] | Potency [5] | Potency [6]
active: Potency [1] 61.1 µM | Potency [3] 19.3 µM

N#CCc1ccc(Cl)cc1
inactive: Potency [1] | Potency [2] | Potency [7] | Potency [4] | Potency [5] | Potency [6]

Reference: PubChem BioAssay (Tox21)
